The list is not random: actives were taken first. Their share in the collection is about 3.1%.
HIF-2a inh: HIF-2a reporter inhibitors, primary screen, luminescence, 786-0 RCC cells; AID 624352, 2012; 360,000 compounds, 0.72% hits; 786-0 RCC cells HIF-2a reporter, luciferase luminescence, overnight; inhibition, % at 18.8 µM;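 active = inhibition of the luminescence signal of 40% or more relative to plate controls, in a single-dose primary screen at 18.75 µM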
PPC-1+TRAIL kill: compounds killing PPC-1 cancer cells with TRAIL present, primary screen, TRAIL potentiator project, ATPLite luminescence, uHTS; PPC-1 cells + TRAIL, ATPLite viability luminescence; cell killing (% activity), % at 4 µM or 5 µM; 220,000 compounds, 0.41% hits;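 active = cell killing above 50% in the first pass at 4 µM, then a duplicate retest at 5 µM averaging 50% or more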
Peg3 prom inh-1: Peg3 promoter-driven luciferase inhibitors, primary screen, cell-based, HeLa, luciferase luminescence; HeLa PEG-Prom luciferase reporter, overnight; inhibition, % at 20 µM; 360,000 compounds, 1.7% hits; AID 588405, 2011;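 active = inhibition of at least 50% at 20 µM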
CF NFkB inh: inhibitors of PAF-induced NF-kB signaling, primary screen, cell-based, GFP fluorescence, uHTS | KKLEB NF-kB-GFP reporter, GFP fluorescence overnight | inhibition, % at 5 µM | 360,000 compounds, 0.86% hits | AID 588850, 2011;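 active = at least 50% inhibition at 5 µM, scaled per plate between neutral and stimulator controls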;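 also: PAF is a Pseudomonas aeruginosa culture filtrate used as stimulus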
C8 TRAIL sens: viability loss with TRAIL in NB7+C8 cells, primary screen, TRAIL sensitizer project, cell-based, ATPlite luminescence. inhibition (viability loss, TRAIL sensitization), % at 10 µM. 360,000 compounds, 1% hits. AID 624354, 2012;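 active = compounds causing at least 50% loss of cell viability in the single-dose screen, relative to plate controls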
KKLEB cytotox: cytotoxicity in KKLEB CF airway cells, primary screen, cytotoxicity control for CF NF-kB inhibitor project, cell-based, uHTS, fluorescence assay plates; KKLEB CF airway cells viability, ATPlite luminescence, overnight; stronger effect = lower value; cells stimulated with P. aeruginosa culture filtrate; AID 602141, 2011; 360,000 compounds, 0.36% hits; activity change (cytotoxicity), % at 5 µM;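 active = corrected activity change at or below -50% at 5 µM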
Peg3 prom inh-2: Peg3 promoter reporter inhibitors, retest, confirmation, cell-based, HeLa, luciferase reporter, single concentration; shares compounds with Peg3 prom inh-1; HeLa PEG-Prom luciferase reporter, luminescence, overnight; inhibition, % at 20 µM; 1,300 compounds, 84% hits;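 active = at 20 µM dose, 40% or more inhibition averaged across four replicates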
Of the large screens only hits and unclear results are named; the others gave an inactive call (follow-up assays come after a bar, where shown).

CC(C)c1ccc(NC(=O)Nc2nc(C(C)N)cs2)cc1 (configuration not stated)	Peg3 prom inh-1 86 (no result: PPC-1+TRAIL kill) | Peg3 prom inh-2 90
O=C(Nc1ncc([N+](=O)[O-])s1)c1ccc2c(c1)OCO2	HIF-2a inh 61, Peg3 prom inh-1 70, C8 TRAIL sens 68 (no result: PPC-1+TRAIL kill) | Peg3 prom inh-2 64
COc1ccc(CNC(=O)c2ccccc2NC(=O)C2=C(C)OCCS2)cc1	none (no result: PPC-1+TRAIL kill)
CN1CCc2c(sc(NC(=O)c3cc4cc([N+](=O)[O-])ccc4s3)c2C(N)=O)C1	none (no result: HIF-2a inh, Peg3 prom inh-1, CF NFkB inh, C8 TRAIL sens, KKLEB cytotox)
COc1cc(NC(=O)c2cccs2)c(C(=O)OCC(=O)c2cc(C)n(-c3ccccc3)c2C)cc1OC	Peg3 prom inh-1 58.6 | Peg3 prom inh-2 83.2
COCCNC(=O)C(c1ccc(F)cc1)N(Cc1cccs1)C(=O)CCC(=O)Nc1ccccn1 (configuration not stated)	none (no result: PPC-1+TRAIL kill)
CC(=O)c1cccc(N(C(=O)c2ccco2)C(C(=O)NC2CCCC2)c2ccccc2F)c1 (configuration not stated)	none (no result: PPC-1+TRAIL kill)
COc1ccc(N=CC2=C(O)c3ccccc3C2=O)cc1	Peg3 prom inh-1 75, C8 TRAIL sens 88, KKLEB cytotox -51 | Peg3 prom inh-2 inactive
COCCNC(=O)C1(C)CCN(Cc2ccc3ccccc3c2Br)C1 (configuration not stated)	none (no result: PPC-1+TRAIL kill)
CC(=O)c1c(C)n(-c2ccc(Br)cc2)c2ccc(O)cc12	none (no result: PPC-1+TRAIL kill)
CC(=O)Nc1sc(C)c(C)c1C(=O)OCC(=O)N(C)c1c(N)n(Cc2ccccc2)c(=O)[nH]c1=O	none (no result: PPC-1+TRAIL kill)
COc1ccc(CC(N)c2csc(NC(=O)Nc3cc(OC)ccc3OC)n2)cc1 (configuration not stated)	Peg3 prom inh-1 94 (no result: PPC-1+TRAIL kill) | Peg3 prom inh-2 96
COc1ccc(CCNC(=O)C(=O)NCC2CCCN2S(=O)(=O)c2ccccc2)cc1OC (configuration not stated)	Peg3 prom inh-1 56 (no result: PPC-1+TRAIL kill) | Peg3 prom inh-2 58
CC(C)c1nc2cc(C(=O)N3CCNC(=O)C3c3cccc(F)c3)ccc2o1 (configuration not stated)	none (no result: PPC-1+TRAIL kill)
COc1ccc(NC(=O)Nc2nc(C(N)C3CCCCC3)cs2)cc1 (configuration not stated)	Peg3 prom inh-1 54 (no result: PPC-1+TRAIL kill) | Peg3 prom inh-2 71
CCS(=O)(=O)CCSc1nc2ccccc2s1	none
Cc1ccc(-c2csc3nc[nH]c(=S)c23)cc1	none
CC(=O)n1cc(N(C(=O)CCl)c2ccc([N+](=O)[O-])cc2)c2ccccc21	Peg3 prom inh-1 90, CF NFkB inh 80, C8 TRAIL sens 72, KKLEB cytotox -83 | Peg3 prom inh-2 99
O=C(NCc1ccccc1)C(c1ccncc1)N(C(=O)c1csnn1)c1cccc(F)c1 (configuration not stated)	none (no result: PPC-1+TRAIL kill)
CCCC(=O)NC(c1cccc([N+](=O)[O-])c1)c1ccc2cccnc2c1O (configuration not stated)	Peg3 prom inh-1 58 (no result: PPC-1+TRAIL kill) | Peg3 prom inh-2 66
CCN1CCN(CCCNC(=O)Cn2nc(C)n3nc(-c4ccccc4)cc3c2=O)CC1	none (no result: PPC-1+TRAIL kill)
CC(=O)C[C@H](O)CC(=O)[C@H]1OC(=O)[C@H](C)C/C=C\Cc2ccccc21	none (no result: PPC-1+TRAIL kill)
O=[N+]([O-])c1ccc(-c2nc(Nc3cccc(O)c3)c3ccccc3n2)cc1	Peg3 prom inh-1 81 (no result: PPC-1+TRAIL kill) | Peg3 prom inh-2 91
CC[C@@]1(C(=O)OC)N[C@H](CN(C)C(=O)COC)[C@@H]2C(=O)N(Cc3ccccc3)C(=O)[C@@H]21	none (no result: PPC-1+TRAIL kill)
CN(C)c1ccc(-c2nc3ccccn3c2/N=C/c2ccc(Br)cc2)cc1	Peg3 prom inh-1 54, C8 TRAIL sens 53 | Peg3 prom inh-2 41
Cc1nc(-c2ccc(NC(=O)c3ccco3)cc2)cs1	HIF-2a inh 64, Peg3 prom inh-1 82, C8 TRAIL sens 94, KKLEB cytotox -54 (no result: PPC-1+TRAIL kill) | Peg3 prom inh-2 67
Cc1cc(C)c2c(N)c3cccc(C)c3nc2n1	Peg3 prom inh-1 107 | Peg3 prom inh-2 99
Cc1cc(S(=O)(=O)c2ccc(Cl)cc2)nc(S(=O)(=O)c2ccc(Cl)cc2)c1C#N	HIF-2a inh 89, Peg3 prom inh-1 113, CF NFkB inh 88, KKLEB cytotox -93 (no result: PPC-1+TRAIL kill) | Peg3 prom inh-2 97
CCNC(=O)C1CCCN(C(=O)c2ccc(OC(F)F)cc2)CC1 (configuration not stated)	none (no result: PPC-1+TRAIL kill)
CC(/C=N\Nc1nnc2c(n1)[nH]c1c(C)cccc12)=C\c1ccco1	Peg3 prom inh-1 65 | Peg3 prom inh-2 inactive
COc1cc(C(=O)Nn2cnnc2)ccc1OC(F)F	none (no result: PPC-1+TRAIL kill)
CC(=O)NC(c1ccc2ccccc2c1)c1ccc2cccnc2c1O (configuration not stated)	Peg3 prom inh-1 64 (no result: PPC-1+TRAIL kill) | Peg3 prom inh-2 71
COc1ccc(C)cc1N1CC(C(=O)Nc2ccccc2C(=O)NC2CC2)CC1=O (configuration not stated)	none (no result: PPC-1+TRAIL kill)
O=C(Oc1c(CN2CCOCC2)cc(Cl)c2cccnc12)c1ccccc1Cl	Peg3 prom inh-1 50, C8 TRAIL sens 54 | Peg3 prom inh-2 43
CC1(C)OC(=O)C=C[C@]2(C)[C@H]3CC[C@@]4(C)[C@H](c5ccoc5)OC(=O)[C@H]5O[C@]54[C@]3(C)C(=O)C[C@@H]12	none (no result: PPC-1+TRAIL kill)
Cc1ccc(-c2nnn(CC(=O)N(CCCO)C(C(=O)NC3CCCC3)c3ccc(F)cc3)n2)o1 (configuration not stated)	none (no result: PPC-1+TRAIL kill)
COc1cc(NC(=O)Nc2nc(C(N)CCc3ccccc3)cs2)cc(OC)c1OC (configuration not stated)	Peg3 prom inh-1 74 (no result: PPC-1+TRAIL kill) | Peg3 prom inh-2 83
COc1ccc(/C=C2\Sc3ccc(C(=O)NC4CC4)cc3N(C)C2=O)cc1OC	none (no result: PPC-1+TRAIL kill)
COc1ccc(S(=O)(=O)/N=C2\C=C(Nc3ccc(O)cc3)C(=O)c3ccccc32)cc1	Peg3 prom inh-1 104, CF NFkB inh 101, C8 TRAIL sens 96, KKLEB cytotox -74 (no result: PPC-1+TRAIL kill) | Peg3 prom inh-2 98
O=C1NCCNC1c1ccccc1 (configuration not stated)	none (no result: PPC-1+TRAIL kill)
CCC(=O)NC(c1ccc(OC)c(OC)c1)c1cc(Cl)c2cccnc2c1O (configuration not stated)	Peg3 prom inh-1 55 | Peg3 prom inh-2 63
COc1ccc(-c2nc3ccc(Br)cn3c2Cc2cccc(Cl)c2)cc1OC	none (no result: PPC-1+TRAIL kill)
CC(C(=O)NC1CCCC1)N(C(=O)Cn1nnc(-c2ccc(F)cc2)n1)c1ccccc1F (configuration not stated)	Peg3 prom inh-1 57 (no result: PPC-1+TRAIL kill) | Peg3 prom inh-2 50
CCN(CC)CCNC(=O)c1ccc(NC(=O)c2cccc(S(=O)(=O)N(C)C3CCCCC3)c2)cc1	Peg3 prom inh-1 83 (no result: PPC-1+TRAIL kill) | Peg3 prom inh-2 89
Cc1cc(OC(C)C(=O)NCC2CCC(C(=O)O)CC2)c2c(C)cc(=O)oc2c1 (configuration not stated)	none (no result: PPC-1+TRAIL kill)
OCCN(CCO)CC(O)COc1ccc(Br)cc1 (configuration not stated)	none
CC1=NOC(=O)/C1=C\c1ccc(-c2ccccc2Br)o1	HIF-2a inh 49, Peg3 prom inh-1 93, CF NFkB inh 58 (no result: PPC-1+TRAIL kill) | Peg3 prom inh-2 99

High-throughput results: PubChem, Sanford-Burnham Center for Chemical Genomics
